Compound activity as filed in PubChem.
Most compounds without a hit are left out; they make up all but 21% or so of the library.
CYP2C9 inhib – human CYP2C9 inhibition | P11712 | inhibition, % at 5 µM | CYP2C9 Supersomes, luciferin-H conversion, luminescence | 20% of 96,000 active;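 active = blocking of liver enzyme CYP2C9 beyond about 50% at 5 µM, limit read from the data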
CYP2C9 activ – activators of human CYP2C9. 1.4% of 96,000 active. P11712. recombinant CYP2C9, luciferin-H conversion, luminescence; active compounds read high; factor 1 = untreated enzyme, 0 = blocked. activation factor at 5 µM;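 active = activation factor of 2 or more for CYP2C9 at a 5 µM dose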;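 note: 0 = sulfaphenazole-blocked wells and 1 = vehicle-only wells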
CYP2C19 act – increases human CYP2C19 enzyme activity. P33261. recombinant CYP2C19, luciferin-H EGE luminescence; active compounds read high; 0 = fully inhibited enzyme, 1 = untreated enzyme. activation factor at 5 µM. 96,000 tested, under 10 active;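 active = activation factor of at least 2 at 5 µM in the primary screen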;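 note: 0 = wells with 2.5 mM tranylcypromine and 1 = vehicle-only wells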
Target sequence (P33261 whole entry, looked up): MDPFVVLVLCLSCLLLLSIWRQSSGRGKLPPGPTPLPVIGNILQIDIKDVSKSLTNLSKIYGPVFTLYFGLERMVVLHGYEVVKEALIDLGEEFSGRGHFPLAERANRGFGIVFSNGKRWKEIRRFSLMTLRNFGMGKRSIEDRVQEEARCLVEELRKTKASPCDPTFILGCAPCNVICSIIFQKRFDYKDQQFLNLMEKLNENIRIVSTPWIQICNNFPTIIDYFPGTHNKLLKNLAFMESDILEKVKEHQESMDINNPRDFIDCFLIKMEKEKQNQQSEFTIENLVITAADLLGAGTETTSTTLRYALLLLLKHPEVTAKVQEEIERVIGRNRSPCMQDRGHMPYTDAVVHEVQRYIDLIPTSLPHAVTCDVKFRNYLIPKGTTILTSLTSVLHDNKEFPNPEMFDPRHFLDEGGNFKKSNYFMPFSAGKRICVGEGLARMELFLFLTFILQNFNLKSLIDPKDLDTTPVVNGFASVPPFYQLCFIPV
CYP2C19 inh – blocks human cytochrome P450 2C19; P33261; inhibition, % at 5 µM; CYP2C19 Supersomes, luciferin-H EGE luminescence, 30 min; 21% of 96,000 active;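 active = CYP2C19 inhibition above a set limit at 5 µM in the primary screen, cut at about 50% in these data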;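 note: plate controls were negative control wells for no effect and 2.5 mM tranylcypromine positive control for full effect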
MRP1 act – activates MRP-1. H69AR cells + doxorubicin, viability rescue, CellTiter-Glo. 0.61% of 140,000 active. viability increase, % at 10 µM;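 active = viability gain under doxorubicin at or above a set limit, the compound median plus 3 SD, cut at about 4.7% in these data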;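 note: MRP-1 overexpressing cells given doxorubicin 25 µM after compound pretreatment; 18-22 h compound pretreatment then 72 h with doxorubicin before readout; 0% = doxorubicin-only wells and 100% = vehicle-treated cells without doxorubicin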
MRP reversal – MRP-mediated drug resistance reversal. H69AR cells + 2 uM doxorubicin, CellTiter-Glo, 72 h. 0.04% of 85,000 active. differential viability (reversal), % at 10 µM. AID 602;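 active = viability drop by adding the cancer drug above about 55%, with treated viability meeting a 40% cutoff, limit read from the data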;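 note: viability without doxorubicin minus viability with 2 µM doxorubicin for each compound; larger differential means the compound sensitizes cells more to doxorubicin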
Numbers without * were called inactive.

Results for COc1ccc(C2CC(=O)c3c(C)nc(N4CCN(Cc5ccccc5)CC4)nc3C2)cc1OC (configuration not stated) ?
CYP2C9 inhib: 99.7*; CYP2C9 activ: 0; CYP2C19 act: 0.1; CYP2C19 inh: 91.0*; MRP1 act: 2.4

How did O=C(NCCSCc1ccc(Cl)cc1Cl)c1ccc(CN2CCOCC2)cc1 do in these assays?
CYP2C9 inhib: 80.9*; CYP2C9 activ: 0.2; CYP2C19 act: 0.5; CYP2C19 inh: 48.9; MRP1 act: -2.6

Results for CCS(=O)(=O)N1CCN(Cc2ccccc2OC)CC1 ?
CYP2C9 inhib: 15.2; CYP2C9 activ: 0.8; CYP2C19 act: 0.1; CYP2C19 inh: 89.3*; MRP1 act: -1.2

What do the screens show for `CCOC(=O)N1CCN(C(=O)C2CCCN(S(=O)(=O)c3ccccc3)C2)CC1` (configuration not stated)?
CYP2C9 inhib: 24.2; CYP2C9 activ: 0.8; CYP2C19 act: 0.9; CYP2C19 inh: 10.2; MRP1 act: -1.4; MRP reversal: 9.1

What do the screens show for `O=C(Nc1ccccc1C(=O)NC(Cc1ccccc1)C(=O)NC1CCCCCC1)c1ccccc1` (configuration not stated)?
CYP2C9 inhib: 71.4*; CYP2C9 activ: 0.3; CYP2C19 act: 0.6; CYP2C19 inh: 44.6; MRP1 act: -2.5

Results for CCCCSC(=S)N(C)C1CCS(=O)(=O)C1 (configuration not stated) ?
CYP2C9 inhib: 29.0; CYP2C9 activ: 0.7; CYP2C19 act: 0.5; CYP2C19 inh: 48.7; MRP1 act: -2.6

What do the screens show for `S=C(Nc1ccccc1Cl)N(CCN1CCCCC1)Cc1ccco1`?
MRP1 act: -3.9

What do the screens show for `O=C(NCCCn1ccnc1)c1ccc(Br)c(S(=O)(=O)N2CCOCC2)c1`?
CYP2C9 inhib: 94.9*; CYP2C9 activ: 0.1; CYP2C19 act: 0.5; CYP2C19 inh: 53.1*; MRP1 act: -2.9; MRP reversal: 20.8

How did CCN(CC)S(=O)(=O)c1ccc(Cc2ncc(C(F)(F)F)cc2Cl)s1 do in these assays?
CYP2C9 inhib: 59.1*; CYP2C9 activ: 0.4; CYP2C19 act: 0.2; CYP2C19 inh: 83.4*; MRP1 act: 0.4; MRP reversal: 5.3

What do the screens show for `CCOc1ccc(N(CC)C(=O)COc2cc(=O)n(CC)c3ccccc23)cc1`?
CYP2C9 inhib: 94.4*; CYP2C9 activ: 0.1; CYP2C19 act: 0.3; CYP2C19 inh: 69.9*; MRP1 act: -4.6; MRP reversal: 6.9

What do the screens show for `COc1cc(NC(=O)Cn2nnc(-c3ccncc3)n2)cc(OC)c1`?
CYP2C9 inhib: 91.7*; CYP2C9 activ: 0.1; CYP2C19 act: 0.1; CYP2C19 inh: 89.4*; MRP1 act: -1.3; MRP reversal: 3.1

What do the screens show for `Cc1ccc(NC(=O)NC(=O)CSc2nnc(-c3ccc(Cl)cc3Cl)n2N)c(C)c1`?
MRP1 act: 1.5

How did CCCn1c(C)cc(/C=C(\C#N)C(=O)OCC(=O)Nc2cccc(OC)c2)c1C do in these assays?
MRP1 act: -1.2

Results for O=C(NCc1ccc(Cl)cc1)c1ccc(-c2ccccc2C(F)(F)F)o1 ?
MRP1 act: 0.6

How did CCCCCCCCCS(=O)(=O)N/N=C/c1cccc([N+](=O)[O-])c1 do in these assays?
CYP2C9 inhib: 67.9*; CYP2C9 activ: 0.3; CYP2C19 act: 0.8; CYP2C19 inh: 21.8; MRP1 act: -2.0; MRP reversal: 21.5

How did Cc1ccc(C(c2sc3ncnn3c2O)N2CC(C)CC(C)C2)cc1 (configuration not stated) do in these assays?
CYP2C9 inhib: 27.0; CYP2C9 activ: 0.7; CYP2C19 act: 0.2; CYP2C19 inh: 76.1*; MRP1 act: 2.9; MRP reversal: 11.1

Results for Cc1ccc(-c2csc(N/N=C/c3ccco3)n2)c(C)c1 ?
MRP1 act: 2.6

Results for CCCC1(CCC)NC(=O)N(CC(=O)c2cc(C)n(-c3ccc4c(c3)OCO4)c2C)C1=O ?
MRP1 act: -1.2

How did Cc1nnc(SCC(=O)c2cc(C)n(-c3ccc4c(c3)OCO4)c2C)s1 do in these assays?
CYP2C9 inhib: 82.7*; CYP2C9 activ: 0.2; CYP2C19 act: 0; CYP2C19 inh: 97.2*; MRP1 act: -0.8; MRP reversal: 13.6

How did Cc1ccc2nc(-c3cccc(S(=O)(=O)N(C)C)c3)cn2c1 do in these assays?
CYP2C9 inhib: 14.1; CYP2C9 activ: 0.9; CYP2C19 act: 0.9; CYP2C19 inh: 13.9; MRP1 act: -0.1; MRP reversal: 1.5

How did N#CC1=C(N)NC(SCC(=O)O)=C(C#N)C12CCCC2 do in these assays?
CYP2C9 inhib: 25.6; CYP2C9 activ: 0.7; CYP2C19 act: 0.8; CYP2C19 inh: 24.9; MRP1 act: -2.3; MRP reversal: -8.8

Results for COc1ccc(/C=N/c2oc(-c3ccccc3)cc2C#N)cc1 ?
CYP2C9 inhib: 23.9; CYP2C9 activ: 0.8; CYP2C19 act: 0.9; CYP2C19 inh: 11.6; MRP1 act: -0.5

Results for O=C(CN1C(=O)CCSc2ccccc21)Nc1ccc2c(c1)OCCO2 ?
CYP2C9 inhib: 17.9; CYP2C9 activ: 0.8; CYP2C19 act: 0.9; CYP2C19 inh: 5.3; MRP1 act: -1.7

Results for COc1ccccc1OCC(=O)Nc1ccc(S(=O)(=O)N2CCCCCC2)cc1 ?
CYP2C9 inhib: 79.6*; CYP2C9 activ: 0.2; CYP2C19 act: 0.1; CYP2C19 inh: 86.5*; MRP1 act: -0.7; MRP reversal: 15.8

What do the screens show for `O=C(Oc1cccc2cccnc12)c1ccc(Br)o1`?
CYP2C9 inhib: -4.3; CYP2C9 activ: 1; CYP2C19 act: 1.1; CYP2C19 inh: -5.7; MRP1 act: -2.6; MRP reversal: -9.2

What do the screens show for `O=C(NC1CCN(C(=S)NCc2ccco2)CC1)C12CC3CC(CC(C3)C1)C2`?
CYP2C9 inhib: 30.4; CYP2C9 activ: 0.7; CYP2C19 act: 0.3; CYP2C19 inh: 67.0*; MRP1 act: -0.5

What do the screens show for `O=C(COc1ccc(S(=O)(=O)N2CCCCC2)cc1)NCc1cccnc1`?
CYP2C9 inhib: 59.8*; CYP2C9 activ: 0.4; CYP2C19 act: 0.7; CYP2C19 inh: 25.6; MRP1 act: -0.3; MRP reversal: 2.0

How did CCN(CC)CCNC(=O)c1ccccc1N do in these assays?
CYP2C9 inhib: 56.2*; CYP2C9 activ: 0.4; CYP2C19 act: 0.3; CYP2C19 inh: 66.6*; MRP1 act: -0.7; MRP reversal: 2.2

What do the screens show for `Cc1ccccc1N1C(=O)C2ON(c3ccccc3)C(c3cccnc3)C2C1=O` (configuration not stated)?
CYP2C9 inhib: 51.9*; CYP2C9 activ: 0.5; CYP2C19 act: 0.3; CYP2C19 inh: 75.0*; MRP1 act: 0.1; MRP reversal: 14.8
